Screening results: PubChem, Broad Institute
These entries were drawn from the full list.
aSyn UTR act: Activators via SNCA 5'UTR binding, MLPCN; hit rate 7.1% among 300,000; activity score, % (tested at 7.5 µM), hits read low; alpha-synuclein 5'UTR reporter, activators screen; in the data active = activity score below about -60%
Numbers stand for hits; i = inactive.

SMILES	aSyn UTR act
COc1cc2c(cc1OC)-c1c(OC)c(OC)cc3ccnc(c13)C2=O	i
Clc1ccccc1Nc1nc(-c2cccnc2)cs1	-185
Cc1cc(OCc2cc(C(=O)N(C)C3CCOCC3)no2)cc(C)c1Cl	-128
CC(=O)c1ccc(Oc2ncnc3sccc23)cc1	-148
Cc1ccc(N/C=C/C(=O)c2ccco2)c(O)c1	-158
COc1cccc(C(=O)/C=C2\Sc3ccccc3N2C)c1	-131
COc1cccc(NC(=O)C2=COCCO2)c1	-63.6
O=C(NCCCN1CCOCC1)c1cc(-c2ccccc2)on1	-113.4
COc1ccc(Cl)cc1C(=O)Nc1ccc(Br)c(C)n1	-78.5
O=S(=O)(Nc1nc2ccccc2nc1N1CCc2ccccc2C1)c1ccc(Cl)cc1	i
Cc1cccc2nc(CSc3ccc(Cl)cc3)cn12	-118
Cc1ccc(NC(=O)Nc2ccc(Cl)cc2)c(Br)c1	-154.9
Cc1nc(NC(=O)c2ccccc2)sc1-c1csc(Nc2ccc(C(=O)O)cc2)n1	-73.3
CCOC(=O)c1sc(=NC(=O)/C=C/c2ccccc2)n(C)c1C	-111
c1ccc(C2=Nc3ccccc3SC2c2nc3ccccc3[nH]2)cc1 (stereo unspecified)	-250
CCCS/C(N)=N/N=C/c1ccccc1O	-198
CCSc1nnc(NC(=O)c2ccccn2)s1	i
O=[N+]([O-])c1cccc(NC(=S)Nc2nc(-c3ccc(Cl)cc3Cl)cs2)c1	i
O=C(O)c1cc(N/N=C/C=C/c2ccccc2)ccc1Cl	-179
N#C/C(=C\C=C\c1ccccc1[N+](=O)[O-])C(=O)NCc1ccccc1	-291
Cc1ccc(N/N=C2\CCS(=O)(=O)c3sccc32)cc1	-89.5
Cn1c(N)c(C(C[N+](=O)[O-])c2c(F)cccc2Cl)c(=O)n(C)c1=O (stereo unspecified)	-66
COc1ccccc1/C=N/NC(=Nc1ccc(C)cc1)c1nc2ccccc2s1	-99.1
CC(C)CNC(=O)c1cc(-c2ccco2)on1	-137
CC(C)(C)C(=O)Nc1sc2c(c1C#N)CCCCC2	-78.0
SMILES	aSyn UTR act
O=C(NNC(=O)c1ccccc1O)c1ccco1	-82
O=c1c(-c2ccc(O)cc2)coc2cc(O)cc(O)c12	-99
CCOC(=O)C(C)Oc1cccc2c(=O)n(CC(=O)NCc3ccc4c(c3)OCO4)ccc12 (stereo unspecified)	i
COc1ccc2oc(=O)c(-c3csc(Nc4cccc(O)c4)n3)cc2c1	-76
Clc1ccc2nc(CSCc3ccccc3)cn2c1	-167
CC(C)(C)SCCNC(=O)c1ccccc1	-117
O=C(NC(=S)Nc1cccc(Cl)c1N1CCCC1)c1ccc(-c2cccc([N+](=O)[O-])c2)o1	-63
CCOC(=O)c1c(-c2ccccc2)nc2cc(C)ccn12	-104.2
O=C(c1cc(-c2ccc(Cl)c(Cl)c2)on1)N1CCCCC1	-193.1
O=C(Nc1ccc(Oc2ccc(NC(=O)Nc3ccc([N+](=O)[O-])cc3)cc2)cc1)Nc1ccc([N+](=O)[O-])cc1	i
CCOC(=O)C(CC)(CC)C(=O)/C=C/c1cccc(Br)c1	-74
CCc1cccc2c1NC(=O)C21N2CCCC2C(C(=O)c2ccc3ccccc3c2)C12C(=O)Nc1ccccc12 (stereo unspecified)	-97
C/C(=C\C(=O)c1ccc(Br)cc1)Nc1cccc(Cl)c1	-80
COc1ccc(N2C(=O)c3ccccc3NC2c2ccc(OC)c(COc3ccccn3)c2)cc1 (stereo unspecified)	-77
CC(/C=C/c1ccccc1)=N\NC(N)=S	-100
CSc1cccc(NC(=O)c2ccco2)c1	-75
COC(=O)c1sccc1NC(=O)/C=C/c1ccc(Cl)cc1	-197
O=C(NCCC1CCCC1)c1cccs1	-69.2
CCn1c2ccccc2c2cc(Nc3cc(C)nc4ncnn34)ccc21	i
CC(C)CC(NC(=O)C1CCC(C)CC1)C(=O)Nc1ccc2c(c1)OCCO2 (stereo unspecified)	-62
CCOc1ccccc1NC(=O)Cn1nnc(C(=O)NCc2ccco2)c1N	i
CCOc1ccc2nc(NC(=O)CSc3nnc(-c4ccncc4)n3CC3CCCO3)sc2c1 (stereo unspecified)	-76
CC(=O)c1c(C)[nH]c(C(=O)OCc2cccc(C)c2)c1C	-90
Cc1cn(-c2cc(C(=O)Nc3ccc(C)c(NC(=O)C(=O)c4c[nH]c5ccccc45)c3)cc(C(F)(F)F)c2)cn1	i
C#CCn1c(=NC(=O)c2ccc(Cl)s2)sc2cccc(OC)c21	-79
SMILES	aSyn UTR act
O=C(COc1ccccc1[N+](=O)[O-])Nc1ccc2c(c1)OCO2	-133
Oc1ccc(/C=C/c2ccnc3ccccc23)cc1	-112
CCC(=O)NC(c1cccs1)c1ccc2cccnc2c1O (stereo unspecified)	i
COc1ccc(/C=C/C(=O)c2ccc(NC(=O)c3cccs3)cc2)cc1OC	-94
Cc1cccc(NC(=S)NNC(=O)c2ccc3c(c2)OCO3)c1	-211.5
COc1ccc(C(=O)Nc2ccc(N3CCN(C)CC3)cc2)cc1	-165
CCn1c2ccccc2c2cc(CNCc3ccc(OC)cc3OC)ccc21	i
CCOC(=O)c1cnc2ccc(Cl)cc2c1N1CCN(C)CC1	-97
COc1ccc(Br)cc1/C=C/C(=O)Nc1ccc2ccccc2c1	-91
CCCCOc1ccc(-c2[nH]ncc2C=O)cc1	-82
CCc1ccc(Nc2n[n+](-c3ccccc3)c(/C=C/c3ccccc3)s2)cc1	-169
COc1cc2cccc(OC)c(=O)c2c(O)c1OC	-70
CNS(=O)(=O)c1ccc(NC(=S)Nc2ccc3c(c2)OCO3)cc1	-128.6
COc1ccccc1-n1cnc2cc(NCc3cccs3)ccc21	i
Cc1ccc(C)c(OCCn2nnc3ccccc32)c1	-70
O=C(CSc1cccs1)Nc1cccc2ccccc12	-112
COc1ccc(NC(=O)c2c(NC(=O)CCC(=O)O)sc(-c3ccccc3)c2C)cc1	-76
COc1cc(OC)cc(C(=O)NCCOc2ccccc2)c1	-121
Cc1ccccc1OCc1occc1C(=O)Nc1cccc(-n2cnnn2)c1	-91.5
COc1cc2c(cc1NC(=O)C(C)Sc1ccc(C)cc1)oc1ccccc12 (stereo unspecified)	-109
CCCn1cnc2c(sc3nc4c(cc32)CSC(C)(C)C4)c1=O	-104.6
CC(=O)c1ccc(Nc2nc(-c3cccnc3)cs2)cc1	-130
COC(=O)c1cnn(-c2nc(-c3ccccc3)cs2)c1N	-170.6
CCCN1CCC(NC(=S)Nc2ccc([N+](=O)[O-])cc2)CC1	-80.4
O=C1C2CC=C(Cl)CC2C(=O)N1CCc1ccccc1 (stereo unspecified)	-69.4
SMILES	aSyn UTR act
Cc1ccc2nc3sc(C(=O)N4CCOCC4)c(N)c3cc2c1	i
Cc1nc(-c2ccc(Cl)cc2)sc1C(=O)O	-101.2
CC1=CCC(C(=O)O)C(C(=O)Nc2ccc(-c3nc4ccc(C)cc4s3)cc2)C1 (stereo unspecified)	-131
COc1ccc2c(c1)S/C(=C\C(=O)c1ccncc1)N2C	-165
O=C(Nc1nc2ccccc2[nH]1)c1ccc(Cl)c([N+](=O)[O-])c1	-109
O=C(Nc1cc(-c2ccccc2)[nH]n1)c1ccccc1F	-207.2
COc1ccc(-c2ccc(/C=C3/C(=N)N4C=CSC4=NC3=O)o2)c([N+](=O)[O-])c1	-116.4
Cc1ccccc1C(=O)NCCCc1ccccc1	-84
CCC1CCCCN1C(=O)CCS(=O)(=O)c1ccccc1 (stereo unspecified)	-93
CC(=O)Oc1ccc(C(=O)Cc2ccc3ccccc3n2)c(O)c1C	-143
COc1ccc(CCN2CCCC(CN(C)C(=O)c3ccoc3)C2)cc1 (stereo unspecified)	-108.6
CC1CC1C(=O)Nc1ccc(-c2ccccc2)cc1 (stereo unspecified)	-152
O=C(Nc1ccc(F)cc1)Nc1ccccc1F	-179.6
CCOc1ccccc1NC(=O)c1cc2ccccc2oc1=O	-94.8
Cc1cccc(NC(=S)NNC(=O)c2csc3c2CCC(C)C3)c1 (stereo unspecified)	-77.3
CCc1ccc(C(=O)COC(=O)c2ccc(-c3nnc(-c4ccccc4)o3)cc2)cc1	-161
Cc1c(C(=O)Nc2cc(F)cc(F)c2)cnn1-c1ccccc1	-187
CC(C)(C)NC(=O)C(=O)N/N=C/c1cccs1	-120.3
CC(=O)c1ccc(N2Cc3ccccc3/C2=N\C(=O)Nc2ccccc2)cc1	-98
Cc1cccc2c1-c1sc(C(=O)NCCCN3CCCC(C)C3)cc1CO2 (stereo unspecified)	i
c1ccn2c(SCc3ccc4c(c3)OCO4)nnc2c1	-93.0
